# Experimental data from PubChem BioAssay (EPA / NIEHS).
# Inconclusive results are not listed. The source made the active and inactive calls. How the source made its calls: active means hit-call score of the fitted dose curve at least 0.9, where 1 is the maximum; inconclusive means response in the unintended direction; inactive means score below 0.9.
# Columns and labels:
# [1] = molecular target: human Neurokinin, NK2 Receptor, TACR2 (gene 6865) (UniProt P21452); experiment: NVS_GPCR_hNK2: NovaScreen (NVS) G Protein-Coupled Receptor Assay for human Neurokinin, NK2 Receptor (AID 2283278);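 further: actives reduce bound radioligand signal relative to DMSO baseline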
# Chain of human Neurokinin, NK2 Receptor, TACR2 (gene 6865) (P21452 whole entry, looked up): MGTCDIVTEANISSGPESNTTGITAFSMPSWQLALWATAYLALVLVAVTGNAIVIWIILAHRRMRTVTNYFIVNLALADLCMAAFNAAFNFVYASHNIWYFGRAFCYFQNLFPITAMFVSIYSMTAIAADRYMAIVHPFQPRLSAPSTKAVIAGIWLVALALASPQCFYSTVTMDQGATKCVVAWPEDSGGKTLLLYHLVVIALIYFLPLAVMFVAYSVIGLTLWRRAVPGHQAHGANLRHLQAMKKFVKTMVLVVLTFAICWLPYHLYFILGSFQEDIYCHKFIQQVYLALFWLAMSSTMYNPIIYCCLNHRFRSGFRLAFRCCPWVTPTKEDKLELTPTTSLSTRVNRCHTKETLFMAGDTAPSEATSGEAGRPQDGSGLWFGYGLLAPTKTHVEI
# Method in brief: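 Cell-free radioligand binding using receptor protein extracted from CHO cells; readings taken 4 hours after chemical dosing by filter-based scintillation counting. Primary screen ran single concentration (25 uM) in duplicate; actives followed up in concentration series, loss-of-signal versus DMSO baseline.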
# [2] = molecular target: Muscarinic acetylcholine receptor M3 (Homo sapiens) (UniProt P20309); experiment: NVS_GPCR_hM3: NovaScreen (NVS) G Protein-Coupled Receptor Assay for human Muscarinic, M3 Receptor (AID 2283272)
# Chain of Muscarinic acetylcholine receptor M3 (Homo sapiens) (P20309 whole entry, looked up): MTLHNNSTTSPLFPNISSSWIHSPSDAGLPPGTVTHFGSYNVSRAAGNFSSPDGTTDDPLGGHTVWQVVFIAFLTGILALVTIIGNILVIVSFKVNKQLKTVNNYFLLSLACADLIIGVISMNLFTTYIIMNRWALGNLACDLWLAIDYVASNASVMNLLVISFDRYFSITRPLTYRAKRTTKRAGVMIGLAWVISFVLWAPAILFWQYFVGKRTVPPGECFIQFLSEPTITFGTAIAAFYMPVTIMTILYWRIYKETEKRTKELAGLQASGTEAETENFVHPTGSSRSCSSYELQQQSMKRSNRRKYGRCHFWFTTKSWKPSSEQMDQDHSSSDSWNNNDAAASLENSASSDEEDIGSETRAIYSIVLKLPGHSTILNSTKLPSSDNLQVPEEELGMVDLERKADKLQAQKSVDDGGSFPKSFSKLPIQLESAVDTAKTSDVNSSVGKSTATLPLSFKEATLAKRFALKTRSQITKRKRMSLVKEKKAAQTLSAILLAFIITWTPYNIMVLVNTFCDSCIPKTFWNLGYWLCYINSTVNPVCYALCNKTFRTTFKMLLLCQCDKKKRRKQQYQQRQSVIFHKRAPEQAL
# Method in brief: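 Radioligand displacement binding on human M3 receptor in CHO-derived membranes, 1 h incubation, filter-based scintillation counting. Primary screen in duplicate at 25 uM; actives followed up in concentration series; loss of signal versus DMSO.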
# [3] = molecular target: guinea pig Bradykinin Receptor B2 (BK2), BDKRB2 (gene 100135486) (UniProt O70526); experiment: NVS_GPCR_gBK2: NovaScreen (NVS) G Protein-Coupled Receptor Assay for guinea pig Bradykinin Receptor B2 (BK2) (AID 2283292)
# Chain of guinea pig Bradykinin Receptor B2 (BK2), BDKRB2 (gene 100135486) (O70526 whole entry, looked up): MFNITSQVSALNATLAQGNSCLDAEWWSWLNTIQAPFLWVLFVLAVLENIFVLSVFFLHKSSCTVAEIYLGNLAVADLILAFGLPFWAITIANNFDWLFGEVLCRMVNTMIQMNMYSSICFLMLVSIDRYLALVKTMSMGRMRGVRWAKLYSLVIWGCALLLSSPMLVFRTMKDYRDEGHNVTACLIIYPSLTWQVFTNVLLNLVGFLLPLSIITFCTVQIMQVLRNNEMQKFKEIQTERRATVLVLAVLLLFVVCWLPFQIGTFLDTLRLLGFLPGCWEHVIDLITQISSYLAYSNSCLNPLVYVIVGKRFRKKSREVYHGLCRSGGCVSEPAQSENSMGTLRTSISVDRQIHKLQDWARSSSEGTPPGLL
# Method in brief: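 Radioligand displacement on guinea pig ileum membranes for 1 h, read by filter-based scintillation counting; loss of signal relative to DMSO. Compounds were screened in duplicate at 25 uM, and those passing the threshold were retested in concentration-response up to 50 uM.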
# [4] = molecular target: human Opioid Receptor Delta 1 (Opiate D1), OPRD1 (gene 4985) (UniProt P41143); experiment: NVS_GPCR_hOpiate_D1: NovaScreen (NVS) G Protein-Coupled Receptor Assay for human Opioid Receptor Delta 1 (Opiate D1) (AID 2283280)
# Chain of human Opioid Receptor Delta 1 (Opiate D1), OPRD1 (gene 4985) (P41143 whole entry, looked up): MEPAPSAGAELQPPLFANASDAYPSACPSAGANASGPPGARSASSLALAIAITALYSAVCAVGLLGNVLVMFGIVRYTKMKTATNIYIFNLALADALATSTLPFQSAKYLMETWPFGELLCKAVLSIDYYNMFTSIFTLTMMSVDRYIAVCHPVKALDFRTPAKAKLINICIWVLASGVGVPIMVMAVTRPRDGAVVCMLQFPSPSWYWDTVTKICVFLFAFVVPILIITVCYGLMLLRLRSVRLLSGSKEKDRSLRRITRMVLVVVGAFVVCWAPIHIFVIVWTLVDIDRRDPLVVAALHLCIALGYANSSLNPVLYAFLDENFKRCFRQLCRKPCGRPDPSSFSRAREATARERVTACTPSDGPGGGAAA
# Method in brief: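 Radioligand displacement on membranes from CHO cells expressing the receptor, read by filter scintillation counting 1 h after dosing. Duplicate single-point screen at 25 uM, then concentration series for actives; loss of signal versus DMSO.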
# [5] = molecular target: human Opioid Receptor Mu (Opiate Mu), OPRM1 (gene 4988) (UniProt P35372); experiment: NVS_GPCR_hOpiate_mu: NovaScreen (NVS) G Protein-Coupled Receptor Assay for human Opioid Receptor Mu (Opiate Mu) (AID 2283290);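 further: hits lower bound tracer signal versus DMSO meaning displacement of the ligand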
# Chain of human Opioid Receptor Mu (Opiate Mu), OPRM1 (gene 4988) (P35372 whole entry, looked up): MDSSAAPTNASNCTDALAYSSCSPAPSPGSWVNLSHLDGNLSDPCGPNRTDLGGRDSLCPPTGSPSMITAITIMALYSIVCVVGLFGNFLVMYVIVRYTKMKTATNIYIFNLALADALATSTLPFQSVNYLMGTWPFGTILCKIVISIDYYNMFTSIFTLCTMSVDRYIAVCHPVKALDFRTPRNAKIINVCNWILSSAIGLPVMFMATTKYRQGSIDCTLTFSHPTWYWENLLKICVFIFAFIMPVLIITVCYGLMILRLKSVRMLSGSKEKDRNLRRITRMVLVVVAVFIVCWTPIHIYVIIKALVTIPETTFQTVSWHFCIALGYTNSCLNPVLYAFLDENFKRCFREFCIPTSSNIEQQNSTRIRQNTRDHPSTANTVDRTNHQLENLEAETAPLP
# Method in brief: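 Primary screen in duplicate at 25 uM, with actives followed in concentration series. CHO-derived receptor membranes, cell-free; bound radioligand read by scintillation counting after filtration at 2.5 h, decrease scored against DMSO.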
# [6] = molecular target: rat Serotonin, 5-Hydroxytryptamine Receptor 1 (5HT1), Non-Selective Binding, Htr1a (gene 24473) (UniProt P19327); experiment: NVS_GPCR_r5HT1_NonSelective: NovaScreen (NVS) G Protein-Coupled Receptor Assay for rat Serotonin, 5-Hydroxytryptamine Receptor 1 (5HT1), Non-Selective Binding (AID 2283286)
# Method in brief: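 Rat cortical membranes, radioligand displacement, 1 h incubation, read by filter scintillation. Primary screen in duplicate at 25 uM. Hits (e.g. ≥30% inhibition) went to concentration-response up to 50 uM, fitted as loss of binding versus DMSO.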
# [7] = molecular target: rat Adrenergic, Alpha 1, Non-selective Receptor (Adra1), Adra1a (gene 29412) (UniProt P43140); experiment: NVS_GPCR_rAdra1_NonSelective: NovaScreen (NVS) G Protein-Coupled Receptor Assay for rat Adrenergic, Alpha 1, Non-selective Receptor (Adra1) (AID 2283289)
# Method in brief: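 Rat forebrain membranes; radioligand displacement read by filter-based scintillation counting 1 h after dosing. Primary screen in duplicate at 25 uM; hits (e.g. ≥30% inhibition) rerun as concentration–response to 50 uM max. Fitted versus DMSO.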
# [8] = molecular target: human Neuropeptide Receptor Y1 (NPY1), NPY1R (gene 4886) (UniProt P25929); experiment: NVS_GPCR_hNPY1: NovaScreen (NVS) G Protein-Coupled Receptor Assay for human Neuropeptide Receptor Y1 (NPY1) (AID 2283276)
# Chain of human Neuropeptide Receptor Y1 (NPY1), NPY1R (gene 4886) (P25929 whole entry, looked up): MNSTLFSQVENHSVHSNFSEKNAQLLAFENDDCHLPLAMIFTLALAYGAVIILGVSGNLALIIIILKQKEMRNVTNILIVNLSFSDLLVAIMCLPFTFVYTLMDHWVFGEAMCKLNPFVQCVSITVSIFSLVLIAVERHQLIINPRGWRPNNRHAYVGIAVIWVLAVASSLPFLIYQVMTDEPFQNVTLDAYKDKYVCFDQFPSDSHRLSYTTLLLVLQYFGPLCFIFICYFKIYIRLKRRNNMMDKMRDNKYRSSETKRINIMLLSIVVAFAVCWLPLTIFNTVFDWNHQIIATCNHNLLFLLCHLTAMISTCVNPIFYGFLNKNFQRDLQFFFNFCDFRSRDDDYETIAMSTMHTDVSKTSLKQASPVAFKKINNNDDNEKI
# Method in brief: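 Cell-free radioligand binding using receptor extracted from SK-N-MC cells, 1 h incubation, filter-based scintillation counting. Primary screen single concentration 25 uM in duplicate; actives followed in concentration series. Loss of bound signal scored versus DMSO.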
# [9] = tested on: rabbit Platelet Activating Factor Receptor (PAF), gene 100354046; experiment: NVS_GPCR_rabPAF: NovaScreen (NVS) G Protein-Coupled Receptor Assay for rabbit Platelet Activating Factor Receptor (PAF) (AID 2283287)
# Method in brief: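 Rabbit platelet membrane preparation; radioligand displacement read by filter-based scintillation counting 1 h after dosing, loss of signal versus DMSO. Primary screen in duplicate at 25 uM, actives followed up in concentration series.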
# [10] = molecular target: Muscarinic acetylcholine receptor M2 (Homo sapiens) (UniProt P08172); experiment: NVS_GPCR_hM2: NovaScreen (NVS) G Protein-Coupled Receptor Assay for human Muscarinic, M2 Receptor (AID 2283273)
# Chain of Muscarinic acetylcholine receptor M2 (Homo sapiens) (P08172 whole entry, looked up): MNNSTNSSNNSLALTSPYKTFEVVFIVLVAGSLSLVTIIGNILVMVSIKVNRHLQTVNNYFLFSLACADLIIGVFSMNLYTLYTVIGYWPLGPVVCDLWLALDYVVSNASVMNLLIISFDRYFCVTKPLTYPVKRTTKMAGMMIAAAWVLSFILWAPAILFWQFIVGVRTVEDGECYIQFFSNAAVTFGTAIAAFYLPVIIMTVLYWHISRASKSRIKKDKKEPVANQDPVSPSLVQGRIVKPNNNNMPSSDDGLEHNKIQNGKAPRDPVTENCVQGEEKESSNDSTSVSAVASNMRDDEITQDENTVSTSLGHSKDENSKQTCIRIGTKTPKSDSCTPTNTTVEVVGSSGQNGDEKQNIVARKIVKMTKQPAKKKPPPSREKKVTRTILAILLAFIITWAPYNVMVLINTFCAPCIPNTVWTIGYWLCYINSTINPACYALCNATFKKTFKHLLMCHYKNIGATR
# Method in brief: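 Cell-free radioligand binding using membranes from CHO cells expressing the receptor; filter-based scintillation counting after 1 hour of compound exposure. Loss of specific binding relative to DMSO baseline; primary screen at 25 uM in duplicate, actives then run in concentration series.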
# [11] = molecular target: human Muscarinic, M4 Receptor, CHRM4 (gene 1132) (UniProt P08173); experiment: NVS_GPCR_hM4: NovaScreen (NVS) G Protein-Coupled Receptor Assay for human Muscarinic, M4 Receptor (AID 2283274)
# Chain of human Muscarinic, M4 Receptor, CHRM4 (gene 1132) (P08173 whole entry, looked up): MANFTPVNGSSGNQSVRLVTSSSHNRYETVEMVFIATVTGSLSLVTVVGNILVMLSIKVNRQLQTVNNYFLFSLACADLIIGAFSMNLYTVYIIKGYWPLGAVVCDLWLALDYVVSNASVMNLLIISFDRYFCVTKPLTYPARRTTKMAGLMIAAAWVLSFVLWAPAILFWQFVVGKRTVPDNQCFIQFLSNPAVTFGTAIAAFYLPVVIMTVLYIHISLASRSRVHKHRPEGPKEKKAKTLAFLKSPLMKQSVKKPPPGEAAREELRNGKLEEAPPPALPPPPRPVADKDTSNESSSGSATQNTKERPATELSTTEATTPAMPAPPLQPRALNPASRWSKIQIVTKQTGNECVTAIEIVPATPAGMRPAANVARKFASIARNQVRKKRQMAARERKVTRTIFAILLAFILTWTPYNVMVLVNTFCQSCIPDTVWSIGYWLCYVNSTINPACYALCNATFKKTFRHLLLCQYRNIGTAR
# Method in brief: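 Cell-free radioligand displacement using CHO-derived human M4 receptor protein, 1 h after dosing; bound radioactivity by filtration and scintillation counting. Primary screen single 25 uM duplicate, actives followed in concentration series.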
# [12] = molecular target: human Orphanin, Opioid Related Nociceptin Receptor 1 (ORL1), OPRL1 (gene 4987) (UniProt P41146); experiment: NVS_GPCR_hORL1: NovaScreen (NVS) G Protein-Coupled Receptor Assay for human Orphanin, Opioid Related Nociceptin Receptor 1 (ORL1) (AID 2283283)
# Method in brief: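 Filter-based radioligand displacement with receptor extracted from HEK293 cells, read 1 hour after dosing by scintillation counting. Duplicate single-point screen at 25 uM; qualifying chemicals then run in concentration-response to 50 uM, analysed relative to DMSO.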
# [13] = tested on: 5-hydroxytryptamine receptor 2C (pig); experiment: NVS_GPCR_p5HT2C: NovaScreen (NVS) G Protein-Coupled Receptor Assay for pig Serotonin, 5-Hydroxytryptamine Receptor 2C (5HT2C) (AID 2283288)
# Method in brief: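 Pig choroid plexus membranes; radioligand competitive binding, filter-based scintillation counting, read 1 h after dosing. Primary screen in duplicate at 25 uM; actives then run as concentration series; loss of signal versus DMSO baseline.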
# [14] = molecular target: human Purinergic Receptor P2Y, P2RY1 (gene 5028) (UniProt P47900); experiment: NVS_GPCR_hPY2: NovaScreen (NVS) G Protein-Coupled Receptor Assay for human Purinergic Receptor P2Y (AID 2283281)
# Method in brief: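 Cell-free radioligand binding using U937-derived protein, 1 h after dosing, filter-based scintillation counting. Screened in duplicate at 25 uM; actives rerun as concentration-response up to 50 uM; loss of signal versus DMSO.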
# [15] = molecular target: human Vasopressin 1A Receptor (V1A), AVPR1A (gene 552) (UniProt P37288); experiment: NVS_GPCR_hV1A: NovaScreen (NVS) G Protein-Coupled Receptor Assay for human Vasopressin 1A Receptor (V1A) (AID 2283284)
# Chain of human Vasopressin 1A Receptor (V1A), AVPR1A (gene 552) (P37288 whole entry, looked up): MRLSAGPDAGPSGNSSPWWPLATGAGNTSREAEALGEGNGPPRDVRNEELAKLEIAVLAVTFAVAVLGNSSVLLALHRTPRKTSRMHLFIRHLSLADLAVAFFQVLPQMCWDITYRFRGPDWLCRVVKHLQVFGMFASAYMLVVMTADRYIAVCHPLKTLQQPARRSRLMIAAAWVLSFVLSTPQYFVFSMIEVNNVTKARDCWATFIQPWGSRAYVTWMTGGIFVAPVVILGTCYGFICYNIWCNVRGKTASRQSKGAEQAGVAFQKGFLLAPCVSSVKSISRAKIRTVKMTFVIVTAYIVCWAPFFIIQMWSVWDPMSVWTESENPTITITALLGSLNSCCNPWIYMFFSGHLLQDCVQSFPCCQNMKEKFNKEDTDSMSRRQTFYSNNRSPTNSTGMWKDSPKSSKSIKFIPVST
# Method in brief: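 Cell-free radioligand displacement on human platelet preparations, 1.5 h incubation, filter-based scintillation counting. Chemicals first tested in duplicate at 25 uM; actives then run in concentration-response up to 50 uM, loss of signal fitted against DMSO.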
# [16] = molecular target: human Neurotensin Receptor (NTS), NTSR1 (gene 4923) (UniProt P30989); experiment: NVS_GPCR_hNTS: NovaScreen (NVS) G Protein-Coupled Receptor Assay for human Neurotensin Receptor (NTS) (AID 2283279)
# Chain of human Neurotensin Receptor (NTS), NTSR1 (gene 4923) (P30989 whole entry, looked up): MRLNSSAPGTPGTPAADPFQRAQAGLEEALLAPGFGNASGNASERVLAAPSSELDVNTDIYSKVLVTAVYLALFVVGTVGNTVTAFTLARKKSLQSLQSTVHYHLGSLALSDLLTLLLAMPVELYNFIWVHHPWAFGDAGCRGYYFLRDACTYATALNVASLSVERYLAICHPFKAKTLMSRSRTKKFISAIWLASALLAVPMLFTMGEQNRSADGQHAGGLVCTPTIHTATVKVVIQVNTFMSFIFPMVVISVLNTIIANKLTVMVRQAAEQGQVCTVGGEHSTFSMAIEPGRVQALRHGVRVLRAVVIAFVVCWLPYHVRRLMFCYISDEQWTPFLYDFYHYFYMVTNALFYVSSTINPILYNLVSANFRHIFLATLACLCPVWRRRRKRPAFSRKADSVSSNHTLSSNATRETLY
# Method in brief: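 Radioligand displacement on human NTSR1 protein from CHO cells, cell-free, 1 h, filter-based scintillation counting. Primary screen at 25 uM in duplicate; hits rerun in concentration-response up to 50 uM.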
# [17] = molecular target: guinea pig Serotonin, 5-Hydroxytryptamine Receptor 4 (5HT4), HTR4 (gene 100135548) (UniProt O70528); experiment: NVS_GPCR_g5HT4: NovaScreen (NVS) G Protein-Coupled Receptor Assay for guinea pig Serotonin, 5-Hydroxytryptamine Receptor 4 (5HT4) (AID 2283294)
# Chain of guinea pig Serotonin, 5-Hydroxytryptamine Receptor 4 (5HT4), HTR4 (gene 100135548) (O70528 whole entry, looked up): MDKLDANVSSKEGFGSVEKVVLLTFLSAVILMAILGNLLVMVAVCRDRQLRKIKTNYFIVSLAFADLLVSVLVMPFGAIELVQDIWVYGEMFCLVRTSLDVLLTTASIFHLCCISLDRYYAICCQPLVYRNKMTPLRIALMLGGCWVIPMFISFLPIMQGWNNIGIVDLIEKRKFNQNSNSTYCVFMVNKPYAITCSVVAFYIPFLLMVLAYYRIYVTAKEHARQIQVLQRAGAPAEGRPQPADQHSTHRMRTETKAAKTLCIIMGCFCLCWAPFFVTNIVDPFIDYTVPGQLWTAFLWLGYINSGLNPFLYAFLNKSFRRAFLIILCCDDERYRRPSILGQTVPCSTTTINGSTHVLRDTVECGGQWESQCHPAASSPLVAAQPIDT
# Method in brief: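 Guinea pig striatal membranes; radioligand competitive displacement, filtration and scintillation counting after 1 h. Primary screen in duplicate at 25 uM; actives then tested in concentration series; loss of binding signal fitted relative to DMSO.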
structure (smiles),measurement,setting,value
N[C@@H](Cc1cc(I)c(Oc2ccc(O)c(I)c2)c(I)c1)C(=O)O,outcome,[1],inactive
C[C@]12CC[C@@H]3c4ccc(O)cc4C[C@@H](CCCCCCCCCS(=O)CCCC(F)(F)C(F)(F)F)[C@H]3[C@@H]1CC[C@@H]2O (stereo partly drawn),outcome,[2],inactive
CCCOC(=O)c1ccc(C(=O)OCCC)nc1,outcome,[3],inactive
CC(C)CCCCCCc1ccc(O)cc1,outcome,[4],inactive
same,AC50,[5],15.8 µM (active)
COC(=O)CSc1cc(N=c2sc(=O)n3n2CCCC3)c(F)cc1Cl,outcome,[6],inactive
same,outcome,[7],inactive
Cc1nn(C)c(Oc2ccccc2)c1C=NOCc1ccc(C(=O)OC(C)(C)C)cc1,outcome,[8],inactive
same,outcome,[1],inactive
CC(C)(C)[C@@H](O)[C@@H](Cc1ccc(Cl)cc1)n1cncn1,outcome,[1],inactive
same,outcome,[9],inactive
CCCCCOC(=O)COc1cc(N2C(=O)C3=C(CCCC3)C2=O)c(F)cc1Cl,outcome,[5],inactive
CC(=O)S[C@@H]1CC2=CC(=O)CC[C@]2(C)[C@H]2CC[C@@]3(C)[C@@H](CC[C@@]34CCC(=O)O4)[C@H]12,outcome,[1],inactive
same,AC50,[4],4.42 µM (active)
CC(=O)[C@H]1CC[C@H]2[C@@H]3CCC4=CC(=O)CC[C@]4(C)[C@H]3CC[C@]12C,outcome,[10],inactive
same,outcome,[11],inactive
C[C@]12C[C@H](O)[C@H]3[C@@H](CCC4=CC(=O)CC[C@@]43C)[C@@H]1CC[C@@H]2C(=O)CO,AC50,[12],39 µM (active)
O=C(c1ccc(O)cc1O)c1ccc(O)cc1O,AC50,[4],18.5 µM (active)
same,AC50,[13],17.4 µM (active)
O=C(O)c1ccccc1,outcome,[14],inactive
same,outcome,[15],inactive
COC(=O)c1ccc(CNS(C)(=O)=O)cc1S(=O)(=O)NC(=O)Nc1nc(OC)cc(OC)n1,outcome,[16],inactive
same,outcome,[7],inactive
C=CCOC(Cn1ccnc1)c1ccc(Cl)cc1Cl (stereo not drawn),AC50,[2],5.02 µM (active)
same,AC50,[10],2.67 µM (active)
same,AC50,[11],5.37 µM (active)
same,AC50,[4],4.96 µM (active)
same,AC50,[5],11.2 µM (active)
same,AC50,[17],5.39 µM (active)
COC(=O)c1cccc(C)c1S(=O)(=O)NC(=O)Nc1nc(OCC(F)(F)F)nc(N(C)C)n1,AC50,[15],1.32 µM (active)
S=C([S-])NCCNC(=S)[S-].[Mn+2],AC50,[8],13.3 µM (active)
same,outcome,[16],inactive
same,outcome,[15],inactive
same,outcome,[9],inactive
same,AC50,[5],3.16 µM (active)
same,AC50,[3],30.5 µM (active)
same,AC50,[17],25 µM (active)
CCC(C)OC(=O)N1CCCCC1CCO (stereo not drawn),outcome,[5],inactive
